What was measured:
Assay in all cases: PBM binding z-score (relative to random genomic background probes); higher = stronger binding; sequences stand for … in GC…GCGATTGACAGCGTAGAATGAAGG
[1] = test system: PPARg:RXRa DBDmut IVT, anti-RXR (DBD mutation: RXRa K156A/R161A, NR concentration 270 nM, RXRa partner concentration 90 nM)
Procedure, shortened: (§1)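 Binding buffer was PBS pH 7.4 with 2% milk, 0.02% Triton X-100, 1 mM DTT, 0.2 mg/mL BSA and 0.4 mg/ml salmon testes DNA. In it, ligand-free nuclear receptor dimers were incubated 1 h on custom Agilent 4×180K protein-binding microarrays carrying double-stranded probes. Antibodies against each partner (one per run) detected binding, and z-scores were calculated against random background probes after regression normalization of scanned fluorescence.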

[2] = test system: PPARg:RXRa IVT, anti-PPARg (NR concentration 270 nM, RXRa partner concentration 90 nM)
Procedure, shortened: as §1

[3] = test system: PPARg DBDmut:RXRa IVT, anti-PPARg (DBD mutation: PPARg1 K132A/R137A, NR concentration 270 nM, RXRa partner concentration 90 nM)
Procedure, shortened: as §1

[4] = test system: PPARg DBDmut IVT, anti-PPARg (DBD mutation: PPARg1 K132A/R137A, NR concentration 270 nM)
Procedure, shortened: as §1

[5] = test system: PPARg homodimer (NR concentration 180 nM)
Procedure, shortened: as §1

[6] = test system: PXR:RXRa (NR concentration 270 nM, RXRa partner concentration 90 nM)
Procedure, shortened: as §1

[7] = test system: PXR homodimer (NR concentration 270 nM)
Procedure, shortened: as §1

[8] = test system: RARa:RXR (NR concentration 270 nM, RXRa partner concentration 90 nM)
Procedure, shortened: as §1

[9] = test system: RARa homodimer (NR concentration 270 nM)
Procedure, shortened: as §1

[10] = test system: RARb:RXRa (NR concentration 270 nM, RXRa partner concentration 90 nM)
Procedure, shortened: as §1

| Sequence | PBM binding z-score [1] | PBM binding z-score [2] | PBM binding z-score [3] | PBM binding z-score [4] | PBM binding z-score [5] | PBM binding z-score [6] | PBM binding z-score [7] | PBM binding z-score [8] | PBM binding z-score [9] | PBM binding z-score [10] |
| --- | --- | --- | --- | --- | --- | --- | --- | --- | --- | --- |
| GGAACGAGGGCATTCGCGTTGATAGCATGGCGAT | 2.08 | 1.86 | -0.525 | -0.616 | -0.126 | 0.744 | -0.0684 | 0.449 | -0.431 | 1.71 |
| TCATATAGGTAAACAGGTGAAAGTTCGTAAGTTA | 4.94 | 5.28 | 1.8 | 1.15 | 1.88 | 2.07 | 2.12 | 2.61 | 2.02 | 1.25 |
| TCATATAGGTAAAAGCTGAAAGTCGGTGTGGTAA | 4.01 | 2.14 | 1.19 | 0.683 | 0.11 | 0.239 | -0.198 | 0.257 | 0.519 | 0.0291 |
| AATACAGCGTCACTAGGCCAGAGTAGGTACGAAT | 0.487 | 1.5 | -0.275 | 0.0334 | -0.38 | -0.519 | -0.407 | -0.516 | -0.0306 | -0.113 |
| TCTTGTAGATCAGCAGCTTAAGAAAGCTGGCCAA | 1.33 | -0.294 | -1.1 | -0.39 | -0.337 | -0.0714 | -0.755 | 0.087 | -0.736 | -0.491 |
| ACATGTAGGTTAAGGGTCATTCAGGTTGGTTCGC | 6.63 | 7.34 | 4.14 | 3.37 | 4.52 | 5.46 | 2.78 | 5.86 | 2.44 | 3.53 |
| AGAACGAGGGCACGCTGAGTTGATAGCGGAGTAG | 4.05 | 3.75 | 0.375 | 0.0426 | 0.25 | 1.35 | 0.0475 | 0.611 | 0.00108 | 2.42 |
| ATATGTAGGTTAAGGGTCATACAGGTTGGTTCGC | 7.57 | 7.96 | 4.09 | 2.15 | 4.5 | 5.37 | 1.88 | 6.2 | 2.6 | 3.76 |
| ATCTCTAGGTAAAACTTCAGTGAATCCCGAGGAT | 1.85 | 1.8 | 1.22 | 0.94 | -0.0625 | -0.0735 | 0.231 | -0.12 | 0.676 | 0.128 |
| CGAACTAGATCATCCAGGACAGTGAATACATTGA | 2.02 | 1.22 | 0.762 | 0.684 | 0.315 | -0.222 | 0.306 | 0.105 | 1.19 | -0.2 |
| CCGACTGGGTCAAGGTTACCATAACGCACAGCCA | 5.21 | 5.93 | 0.445 | -0.0986 | 1.69 | 2.17 | 0.366 | 2.76 | 0.448 | 3.62 |
| CCGAGTAGGTTATGGGGAATTCAGGCAACGGTGA | 3.51 | 2.6 | -0.221 | 0.307 | 1.64 | 0.204 | 0.469 | 0.654 | 0.587 | 0.784 |
| TGTCAAAGTTCAAAGGTAATGTAAGTATCCACAC | 0.141 | 4.47 | 1.92 | 1.26 | 3.02 | 5.65 | 3.61 | 5.92 | 1.41 | 4.94 |
| TTACCATGGTGAAAGGTCGTTGATGCACGCCTTG | 0.72 | 2.89 | 0.347 | -0.209 | 0.983 | 2.74 | 0.676 | 3.2 | -0.159 | 1.94 |
| TCATATAGGTAAATGCTGGGTGAAAGTCCGATCT | 4.13 | 2.63 | 0.471 | 0.976 | 1.04 | 0.606 | 0.456 | 0.833 | 1.19 | 0.495 |
| CCGAGTAGGTTATGGGGCATTCAGGCAACGGTGA | 3.19 | 3.21 | -0.378 | 0.039 | 0.874 | -0.0382 | 0.0489 | 0.571 | 0.139 | 0.99 |
| ATAACAAGGTGATCGTGAGGTCGTTGATACTAAC | 1.16 | 1.89 | 1.52 | 0.304 | 0.85 | 3.06 | 1.63 | 2.01 | 0.293 | 1.51 |
| AGTCAAAGTTCAACTAGGTAACGTAAGATATGCT | 1.28 | 4.36 | 2.11 | 1.11 | 3.26 | 5.04 | 3.96 | 4.28 | 2.01 | 5.16 |
| TCAGACAGGCGAAGGTAACTCAGGTACGCAGTCG | 1.62 | -0.431 | -0.529 | -0.776 | -0.126 | 0.167 | -0.281 | 0.0245 | -0.553 | 0.0079 |
| CGCCCAAGGTCAAGGTCAGTGAAAGAGACTCGAA | 3.15 | 4.18 | 0.61 | -0.556 | 3.84 | 4.83 | 0.538 | 5.32 | 1.22 | 5.62 |
| TCGAGTAGGTTACCAATGGGGCATACAGCTTTCT | 3.13 | 3.01 | -0.185 | -0.3 | -0.0294 | 0.327 | -0.38 | 0.453 | -0.62 | 0.89 |
| TCGAGTAGGGTAGTCGGGGCATTCAGCCAACATA | 1.33 | 0.997 | -1.17 | -0.743 | 0.299 | -0.12 | -0.394 | -0.233 | -0.527 | 0.0213 |
| AATACATGGTCATCGTAGGCCAGAGTACGCACAG | 0.199 | 1.21 | 0.624 | 0.968 | -0.153 | 0.3 | -0.157 | 0.574 | 0.339 | 1.14 |

Reference: the supplement of paper PMC6555819
